# Reference: PMC7862700, “An all-to-all approach to the identification of sequence-specific readers for epigenetic DNA modifications on cytosine”
# Assays:
# Test in all cases: DAPPL (digital affinity profiling via proximity ligation, sequencing); 10 mM Tris-HCl pH 7.5, 50 mM NaCl, 1 mM DTT, 4% glycerol, room temperature, 30 min; GST-TFs on glutathione beads, 16-mer random dsDNA library, 0.1% formaldehyde crosslink after washing; high values mean tight binding
# Details in all cases: protein: recombinant; tags: N-terminal GST; dsDNA, one strand shown
# ELK1 = molecular target: T1, ELK1 (Homo sapiens, UniProt P19419 1-428)
# T1 sequence: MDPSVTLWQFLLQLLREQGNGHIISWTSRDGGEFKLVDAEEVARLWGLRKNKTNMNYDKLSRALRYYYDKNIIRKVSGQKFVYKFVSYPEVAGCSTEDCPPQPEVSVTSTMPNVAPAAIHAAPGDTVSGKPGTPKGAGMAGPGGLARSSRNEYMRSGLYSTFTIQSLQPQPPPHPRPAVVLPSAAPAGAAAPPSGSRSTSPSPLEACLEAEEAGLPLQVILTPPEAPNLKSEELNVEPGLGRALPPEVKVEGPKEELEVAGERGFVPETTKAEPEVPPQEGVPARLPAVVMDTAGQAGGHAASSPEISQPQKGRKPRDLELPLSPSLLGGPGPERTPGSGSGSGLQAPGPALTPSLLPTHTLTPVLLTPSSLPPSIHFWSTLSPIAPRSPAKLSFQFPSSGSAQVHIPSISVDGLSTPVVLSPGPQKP
# Summary of the method: (§1)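 Pools were built from human transcription factors expressed in yeast as GST fusions, captured on glutathione beads and DNA-barcoded, along with a tag-only sample. Incubation with 200 nmole of a 16-mer random double-stranded DNA library lasted 30 min at room temperature in Tris/NaCl/DTT/glycerol buffer, and was followed by washing, 0.1% formaldehyde crosslinking, proximity ligation, PCR amplification and Illumina NextSeq500 sequencing. Binding signal is the quotient of each hexamer's read frequency for a factor and its frequency for the tag-only sample.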
# ERG = molecular target: T2, ERG (Homo sapiens, UniProt P11308 1-479)
# T2 sequence: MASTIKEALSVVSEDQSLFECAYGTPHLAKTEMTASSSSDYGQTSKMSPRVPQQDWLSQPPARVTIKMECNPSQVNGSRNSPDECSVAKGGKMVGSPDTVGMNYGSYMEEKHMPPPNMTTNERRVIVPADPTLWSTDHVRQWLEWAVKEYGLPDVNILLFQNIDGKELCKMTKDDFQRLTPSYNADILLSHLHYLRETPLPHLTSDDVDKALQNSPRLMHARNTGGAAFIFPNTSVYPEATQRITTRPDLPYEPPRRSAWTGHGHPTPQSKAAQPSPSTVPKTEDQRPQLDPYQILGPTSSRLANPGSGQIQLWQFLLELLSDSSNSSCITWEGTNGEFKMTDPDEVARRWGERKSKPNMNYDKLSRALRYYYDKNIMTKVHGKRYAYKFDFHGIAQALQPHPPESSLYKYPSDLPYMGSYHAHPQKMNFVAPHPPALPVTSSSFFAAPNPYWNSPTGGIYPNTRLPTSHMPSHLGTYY
# Summary of the method: as §1
# ELF1 = ELF1 (Homo sapiens, UniProt P32519 1-619)
# Summary of the method: as §1
# EHF = molecular target: T3, EHF (Homo sapiens, UniProt Q9NZC4 1-300)
# T3 sequence: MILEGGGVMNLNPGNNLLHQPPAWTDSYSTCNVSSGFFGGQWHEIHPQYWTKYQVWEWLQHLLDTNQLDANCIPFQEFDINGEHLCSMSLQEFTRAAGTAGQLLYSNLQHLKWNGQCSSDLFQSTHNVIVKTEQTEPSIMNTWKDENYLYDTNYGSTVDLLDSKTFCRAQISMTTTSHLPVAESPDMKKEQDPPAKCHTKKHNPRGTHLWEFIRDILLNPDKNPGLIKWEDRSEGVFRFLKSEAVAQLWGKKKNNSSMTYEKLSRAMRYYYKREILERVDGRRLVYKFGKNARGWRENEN
# Summary of the method: as §1
# SPI1 = SPI1 (Homo sapiens, UniProt P17947 1-270)
# Summary of the method: as §1
# SPIB = SPIB (Homo sapiens, UniProt Q01892 1-262)
# Summary of the method: as §1
# FEV = molecular target: T4, FEV (Homo sapiens, UniProt Q99581 1-238)
# T4 sequence: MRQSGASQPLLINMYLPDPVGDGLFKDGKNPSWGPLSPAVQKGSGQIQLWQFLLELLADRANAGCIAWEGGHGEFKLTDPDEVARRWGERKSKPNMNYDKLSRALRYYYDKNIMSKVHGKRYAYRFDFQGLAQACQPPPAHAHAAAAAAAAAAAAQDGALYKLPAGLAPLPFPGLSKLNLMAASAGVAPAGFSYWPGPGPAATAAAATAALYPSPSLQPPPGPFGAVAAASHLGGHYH
# Summary of the method: as §1
# ETV5 = ETV5 (Homo sapiens, UniProt P41161 1-510)
# Summary of the method: as §1
# ELK4 = molecular target: T5, ELK4 (Homo sapiens, UniProt P28324-2 1-405)
# T5 sequence: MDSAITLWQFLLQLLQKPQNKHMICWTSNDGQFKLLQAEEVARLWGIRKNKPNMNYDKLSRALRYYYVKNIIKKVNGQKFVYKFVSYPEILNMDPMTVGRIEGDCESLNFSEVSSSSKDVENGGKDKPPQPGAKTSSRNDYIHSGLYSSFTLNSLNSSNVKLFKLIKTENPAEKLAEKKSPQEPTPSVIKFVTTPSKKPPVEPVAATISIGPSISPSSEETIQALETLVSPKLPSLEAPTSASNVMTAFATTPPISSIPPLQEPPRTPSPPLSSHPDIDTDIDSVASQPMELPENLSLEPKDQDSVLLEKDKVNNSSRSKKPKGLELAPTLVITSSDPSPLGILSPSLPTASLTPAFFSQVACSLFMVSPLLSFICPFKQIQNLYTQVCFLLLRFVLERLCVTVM
# Summary of the method: as §1
# ETV1 = ETV1 (Homo sapiens, UniProt P50549 1-477)
# Summary of the method: as §1
# ERF = molecular target: T6, ERF (Homo sapiens, UniProt P50548 1-548)
# T6 sequence: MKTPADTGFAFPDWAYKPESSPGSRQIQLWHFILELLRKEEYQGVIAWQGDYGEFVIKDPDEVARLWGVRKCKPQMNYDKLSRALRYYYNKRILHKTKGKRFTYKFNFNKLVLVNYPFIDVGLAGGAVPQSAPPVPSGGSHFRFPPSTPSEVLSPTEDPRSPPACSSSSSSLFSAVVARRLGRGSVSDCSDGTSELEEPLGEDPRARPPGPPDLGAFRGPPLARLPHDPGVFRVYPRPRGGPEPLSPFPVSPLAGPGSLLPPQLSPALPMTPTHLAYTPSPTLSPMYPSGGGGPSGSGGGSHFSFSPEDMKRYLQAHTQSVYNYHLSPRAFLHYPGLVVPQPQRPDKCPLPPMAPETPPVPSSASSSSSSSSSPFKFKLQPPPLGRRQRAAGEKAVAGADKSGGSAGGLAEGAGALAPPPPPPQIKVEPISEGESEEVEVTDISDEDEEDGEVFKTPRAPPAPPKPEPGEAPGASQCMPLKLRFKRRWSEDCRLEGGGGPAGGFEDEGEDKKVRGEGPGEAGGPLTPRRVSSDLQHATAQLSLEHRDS
# Summary of the method: as §1
# ETV3L = molecular target: T7, ETV3L (Homo sapiens, UniProt Q6ZN32 1-361)
# T7 sequence: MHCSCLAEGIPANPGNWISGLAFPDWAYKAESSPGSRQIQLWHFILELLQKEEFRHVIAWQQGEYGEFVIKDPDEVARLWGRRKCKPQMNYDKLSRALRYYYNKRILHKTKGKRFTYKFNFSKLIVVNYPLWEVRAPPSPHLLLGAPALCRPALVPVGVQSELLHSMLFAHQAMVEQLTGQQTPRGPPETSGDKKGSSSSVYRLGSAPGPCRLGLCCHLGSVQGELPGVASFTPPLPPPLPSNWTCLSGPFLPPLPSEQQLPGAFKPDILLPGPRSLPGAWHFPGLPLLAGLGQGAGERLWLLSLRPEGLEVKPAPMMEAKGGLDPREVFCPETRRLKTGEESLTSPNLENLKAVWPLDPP
# Summary of the method: as §1
# ETS2 = molecular target: T8, ETS2 (Homo sapiens, UniProt P15036 1-469)
# T8 sequence: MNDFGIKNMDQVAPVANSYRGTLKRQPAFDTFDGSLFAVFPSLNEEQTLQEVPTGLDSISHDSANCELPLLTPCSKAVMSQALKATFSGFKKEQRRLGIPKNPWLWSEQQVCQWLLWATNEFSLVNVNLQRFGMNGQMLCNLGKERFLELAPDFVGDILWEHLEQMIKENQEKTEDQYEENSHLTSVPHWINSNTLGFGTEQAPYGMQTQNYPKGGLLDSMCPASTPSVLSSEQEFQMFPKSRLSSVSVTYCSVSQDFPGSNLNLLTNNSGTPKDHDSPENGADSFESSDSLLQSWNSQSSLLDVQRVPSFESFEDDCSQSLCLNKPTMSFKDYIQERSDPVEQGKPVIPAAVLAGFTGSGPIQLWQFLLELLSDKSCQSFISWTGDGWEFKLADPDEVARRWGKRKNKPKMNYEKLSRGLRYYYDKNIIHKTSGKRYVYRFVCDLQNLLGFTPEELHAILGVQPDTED
# Summary of the method: as §1
# SPDEF = molecular target: T9, SPDEF (Homo sapiens, UniProt O95238 1-335)
# T9 sequence: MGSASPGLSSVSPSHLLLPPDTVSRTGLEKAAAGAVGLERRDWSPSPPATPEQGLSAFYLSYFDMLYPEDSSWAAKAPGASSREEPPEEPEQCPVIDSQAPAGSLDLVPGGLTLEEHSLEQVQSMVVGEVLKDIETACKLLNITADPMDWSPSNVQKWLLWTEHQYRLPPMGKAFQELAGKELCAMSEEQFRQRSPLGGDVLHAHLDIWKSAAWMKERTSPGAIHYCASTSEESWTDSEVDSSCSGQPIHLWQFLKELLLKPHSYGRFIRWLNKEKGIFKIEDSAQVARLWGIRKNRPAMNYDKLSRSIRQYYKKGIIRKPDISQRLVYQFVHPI
# Summary of the method: as §1
# ETV3 = molecular target: T10, ETV3 (Homo sapiens, UniProt P41162-2 1-143)
# T10 sequence: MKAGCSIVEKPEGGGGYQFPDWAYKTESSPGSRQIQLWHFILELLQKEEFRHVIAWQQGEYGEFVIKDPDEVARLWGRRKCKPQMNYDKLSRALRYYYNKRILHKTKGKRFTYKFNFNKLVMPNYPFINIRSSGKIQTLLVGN
# Summary of the method: as §1
# ETV6 = ETV6 (Homo sapiens, UniProt P41212 1-452)
# Summary of the method: as §1
# GABPA = molecular target: T11, GABPA (Homo sapiens, UniProt Q06546 1-454)
# T11 sequence: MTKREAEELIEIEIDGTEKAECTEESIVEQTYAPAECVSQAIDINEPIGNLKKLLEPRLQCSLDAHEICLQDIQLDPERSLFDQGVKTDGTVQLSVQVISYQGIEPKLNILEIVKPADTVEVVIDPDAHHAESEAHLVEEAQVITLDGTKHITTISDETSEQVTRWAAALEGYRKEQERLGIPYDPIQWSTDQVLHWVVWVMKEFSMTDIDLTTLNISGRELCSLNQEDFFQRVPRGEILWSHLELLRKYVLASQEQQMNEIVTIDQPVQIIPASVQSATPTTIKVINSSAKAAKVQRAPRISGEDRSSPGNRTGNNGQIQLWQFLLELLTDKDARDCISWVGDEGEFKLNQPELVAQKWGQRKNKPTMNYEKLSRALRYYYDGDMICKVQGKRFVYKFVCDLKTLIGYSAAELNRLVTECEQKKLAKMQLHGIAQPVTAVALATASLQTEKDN
# Summary of the method: as §1
# ELF4 = ELF4 (Homo sapiens, UniProt Q99607 1-663)
# Summary of the method: as §1
# ELF3 = molecular target: T12, ELF3 (Homo sapiens, UniProt P78545 1-371)
# T12 sequence: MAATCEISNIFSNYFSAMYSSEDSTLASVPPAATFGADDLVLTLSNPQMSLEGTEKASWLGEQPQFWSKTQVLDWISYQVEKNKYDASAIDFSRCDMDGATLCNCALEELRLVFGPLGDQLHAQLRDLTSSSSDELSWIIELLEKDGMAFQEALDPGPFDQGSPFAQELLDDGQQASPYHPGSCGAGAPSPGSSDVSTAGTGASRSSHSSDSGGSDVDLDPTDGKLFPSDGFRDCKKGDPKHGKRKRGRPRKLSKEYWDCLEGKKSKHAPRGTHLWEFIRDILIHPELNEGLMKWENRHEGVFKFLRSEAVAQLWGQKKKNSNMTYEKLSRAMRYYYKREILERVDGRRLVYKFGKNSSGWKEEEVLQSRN
# Summary of the method: as §1
# SPIB, sequence (Q01892 whole entry): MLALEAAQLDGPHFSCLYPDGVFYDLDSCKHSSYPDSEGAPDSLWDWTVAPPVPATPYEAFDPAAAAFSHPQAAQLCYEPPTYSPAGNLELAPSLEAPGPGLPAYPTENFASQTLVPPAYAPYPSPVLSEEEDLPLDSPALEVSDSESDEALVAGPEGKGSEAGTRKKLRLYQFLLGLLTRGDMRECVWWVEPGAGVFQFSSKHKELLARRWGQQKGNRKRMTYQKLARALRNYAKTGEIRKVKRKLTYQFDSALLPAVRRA
# ELF1, sequence (P32519 whole entry): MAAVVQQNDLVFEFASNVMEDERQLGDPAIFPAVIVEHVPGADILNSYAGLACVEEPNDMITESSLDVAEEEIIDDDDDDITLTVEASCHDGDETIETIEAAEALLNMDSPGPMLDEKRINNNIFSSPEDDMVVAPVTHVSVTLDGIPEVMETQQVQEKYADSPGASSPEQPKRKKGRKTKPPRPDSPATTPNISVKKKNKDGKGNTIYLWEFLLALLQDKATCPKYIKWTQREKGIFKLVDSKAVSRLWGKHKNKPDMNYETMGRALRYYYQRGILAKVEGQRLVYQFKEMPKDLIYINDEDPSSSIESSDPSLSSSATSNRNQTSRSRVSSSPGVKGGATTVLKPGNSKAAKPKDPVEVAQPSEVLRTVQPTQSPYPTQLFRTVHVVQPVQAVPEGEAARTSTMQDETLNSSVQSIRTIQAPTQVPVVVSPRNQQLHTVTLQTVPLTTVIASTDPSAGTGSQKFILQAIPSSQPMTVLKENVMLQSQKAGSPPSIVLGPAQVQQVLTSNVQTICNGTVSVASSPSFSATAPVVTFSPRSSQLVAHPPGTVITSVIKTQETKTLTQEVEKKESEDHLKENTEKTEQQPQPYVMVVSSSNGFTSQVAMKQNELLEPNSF
# ETV5, sequence (P41161 whole entry): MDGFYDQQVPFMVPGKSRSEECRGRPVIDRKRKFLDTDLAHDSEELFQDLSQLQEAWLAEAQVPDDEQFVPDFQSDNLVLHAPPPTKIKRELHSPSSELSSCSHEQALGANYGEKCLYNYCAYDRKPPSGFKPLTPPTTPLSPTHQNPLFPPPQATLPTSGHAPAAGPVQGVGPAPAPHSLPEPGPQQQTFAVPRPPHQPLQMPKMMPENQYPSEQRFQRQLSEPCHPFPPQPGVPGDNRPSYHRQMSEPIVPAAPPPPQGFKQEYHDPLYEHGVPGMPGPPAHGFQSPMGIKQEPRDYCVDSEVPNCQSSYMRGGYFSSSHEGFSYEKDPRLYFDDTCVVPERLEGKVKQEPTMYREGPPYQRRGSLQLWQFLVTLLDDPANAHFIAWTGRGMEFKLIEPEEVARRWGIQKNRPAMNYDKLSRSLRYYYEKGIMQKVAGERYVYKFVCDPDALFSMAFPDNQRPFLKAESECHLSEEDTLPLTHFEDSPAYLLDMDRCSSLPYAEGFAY
# ETV6, sequence (P41212 whole entry): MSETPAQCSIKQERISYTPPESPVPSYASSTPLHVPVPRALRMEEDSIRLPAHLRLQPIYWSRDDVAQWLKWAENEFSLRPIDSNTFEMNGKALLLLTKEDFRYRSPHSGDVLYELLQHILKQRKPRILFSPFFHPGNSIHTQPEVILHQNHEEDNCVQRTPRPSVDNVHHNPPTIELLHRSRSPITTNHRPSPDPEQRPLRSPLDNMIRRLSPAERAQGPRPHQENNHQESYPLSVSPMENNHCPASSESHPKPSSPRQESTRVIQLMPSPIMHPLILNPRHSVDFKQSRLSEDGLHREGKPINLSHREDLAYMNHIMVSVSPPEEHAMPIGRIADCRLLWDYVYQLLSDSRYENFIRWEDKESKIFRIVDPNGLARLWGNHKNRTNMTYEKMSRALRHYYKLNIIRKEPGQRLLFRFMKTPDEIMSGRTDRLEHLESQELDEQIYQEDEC
# ETV1, sequence (P50549 whole entry): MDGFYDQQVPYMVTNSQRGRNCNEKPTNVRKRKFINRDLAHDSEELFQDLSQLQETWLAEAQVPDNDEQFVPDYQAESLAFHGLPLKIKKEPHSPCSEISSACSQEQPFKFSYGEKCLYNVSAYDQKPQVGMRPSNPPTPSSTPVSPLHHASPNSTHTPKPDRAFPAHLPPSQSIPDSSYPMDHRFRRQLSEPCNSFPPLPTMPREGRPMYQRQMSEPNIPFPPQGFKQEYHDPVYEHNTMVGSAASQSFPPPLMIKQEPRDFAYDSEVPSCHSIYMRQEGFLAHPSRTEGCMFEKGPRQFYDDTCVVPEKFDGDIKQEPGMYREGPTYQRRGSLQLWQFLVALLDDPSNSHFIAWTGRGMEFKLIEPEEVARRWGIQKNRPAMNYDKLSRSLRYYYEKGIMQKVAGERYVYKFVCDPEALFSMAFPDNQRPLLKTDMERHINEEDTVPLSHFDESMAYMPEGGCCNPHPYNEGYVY
# ELF4, sequence (Q99607 whole entry): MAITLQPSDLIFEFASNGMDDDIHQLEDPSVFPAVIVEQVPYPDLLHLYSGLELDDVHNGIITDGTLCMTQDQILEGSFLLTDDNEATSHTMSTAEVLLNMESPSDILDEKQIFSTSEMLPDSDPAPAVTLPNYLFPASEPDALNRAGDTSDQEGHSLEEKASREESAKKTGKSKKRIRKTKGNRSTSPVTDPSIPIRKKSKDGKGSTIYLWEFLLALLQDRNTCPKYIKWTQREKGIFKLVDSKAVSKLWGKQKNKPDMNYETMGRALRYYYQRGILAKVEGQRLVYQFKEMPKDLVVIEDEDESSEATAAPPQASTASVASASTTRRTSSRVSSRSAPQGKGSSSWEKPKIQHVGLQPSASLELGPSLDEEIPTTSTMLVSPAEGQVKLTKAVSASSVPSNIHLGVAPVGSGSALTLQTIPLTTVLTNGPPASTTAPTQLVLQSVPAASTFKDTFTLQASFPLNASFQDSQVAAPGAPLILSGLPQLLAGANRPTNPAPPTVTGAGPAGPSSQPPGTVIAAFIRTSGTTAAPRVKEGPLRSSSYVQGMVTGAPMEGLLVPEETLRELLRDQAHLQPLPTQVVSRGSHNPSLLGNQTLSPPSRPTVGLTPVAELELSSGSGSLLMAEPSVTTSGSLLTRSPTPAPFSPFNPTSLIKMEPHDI
Sequence,binding signal (ELK1),binding signal (ERG),binding signal (ELF1),binding signal (EHF),binding signal (SPI1),binding signal (SPIB),binding signal (FEV),binding signal (ETV5),binding signal (ELK4),binding signal (ETV1),binding signal (ERF),binding signal (ETV3L),binding signal (ETS2),binding signal (SPDEF),binding signal (ETV3),binding signal (ETV6),binding signal (GABPA),binding signal (ELF4),binding signal (ELF3)
CGACTG,"1.13 fold enrichment (6-mer frequency, TF over GST control)","1.05 fold enrichment (6-mer frequency, TF over GST control)","1.08 fold enrichment (6-mer frequency, TF over GST control)","1.02 fold enrichment (6-mer frequency, TF over GST control)","1.04 fold enrichment (6-mer frequency, TF over GST control)","1.05 fold enrichment (6-mer frequency, TF over GST control)","1.1 fold enrichment (6-mer frequency, TF over GST control)","1.06 fold enrichment (6-mer frequency, TF over GST control)","1.22 fold enrichment (6-mer frequency, TF over GST control)","1.13 fold enrichment (6-mer frequency, TF over GST control)","1.17 fold enrichment (6-mer frequency, TF over GST control)","1.07 fold enrichment (6-mer frequency, TF over GST control)","1.08 fold enrichment (6-mer frequency, TF over GST control)","1.06 fold enrichment (6-mer frequency, TF over GST control)","1.05 fold enrichment (6-mer frequency, TF over GST control)","1.02 fold enrichment (6-mer frequency, TF over GST control)",–,–,–
AGCAAA,"1.04 fold enrichment (6-mer frequency, TF over GST control)",–,"1.07 fold enrichment (6-mer frequency, TF over GST control)","1.03 fold enrichment (6-mer frequency, TF over GST control)","1.04 fold enrichment (6-mer frequency, TF over GST control)","1.04 fold enrichment (6-mer frequency, TF over GST control)","1.02 fold enrichment (6-mer frequency, TF over GST control)","1.07 fold enrichment (6-mer frequency, TF over GST control)","1.05 fold enrichment (6-mer frequency, TF over GST control)","1.09 fold enrichment (6-mer frequency, TF over GST control)","1.05 fold enrichment (6-mer frequency, TF over GST control)",–,"1.02 fold enrichment (6-mer frequency, TF over GST control)",–,"1.06 fold enrichment (6-mer frequency, TF over GST control)","1.05 fold enrichment (6-mer frequency, TF over GST control)","1.06 fold enrichment (6-mer frequency, TF over GST control)","1.05 fold enrichment (6-mer frequency, TF over GST control)","1.21 fold enrichment (6-mer frequency, TF over GST control)"
